Records with an inconclusive call do not appear. Calls of active or inactive are those of the source. Calls come from the whole dose curve; as a rule, active = well fitted inhibition curve with a large enough effect; inconclusive = small, poorly fitted or top-dose-only effect; inactive = flat fitted curve, though single readings scatter.
Legend:
TAB165 = experiment: qHTS profiling for inhibitors of Plasmodium falciparum proliferation (AID 504749);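 note: 0% = DMSO vehicle and full inhibition = artemisinin control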; conditions: P. falciparum in erythrocytes, SYBR Green DNA, 72 h; series mostly up to 28.7 µM
Outline: (§1)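 Fluorescence of SYBR Green-bound parasite DNA, read at 485/535 nm, served as the growth measure. Infected erythrocytes were cultured with compound 72 h; artemisinin (0.29 uM) and DMSO wells defined the normalization range.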

CRL-7250 = normal cell line; experiment: Cytotoxic Profiling of Annotated Libraries Using Quantitative High-Throughput Screening (AID 1296008); conditions: Five cell lines viability, CellTiter-Glo ATP luminescence, 48-72 h; max response: hits give low values; for max response: % is set by controls: 0 for no effect and ±100 for the full control effect
Outline: (§2)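 Compounds were pin-transferred onto cells and incubated 48 or 72 hr at 37 degree Celsius, 95% humidity. CellTiter-Glo was added, plates sat 10 min at room temperature, then ATP-coupled luminescence was imaged as the viability read-out.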

HEK293 = experiment: as above; conditions: Five cell lines viability, CellTiter-Glo ATP luminescence, 48-72 h; max response: hits give low values
Outline: as §2

HaCat [1] = experiment: as above; conditions: Five cell lines viability, CellTiter-Glo ATP luminescence, 48-72 h; max response: hits give low values
Outline: as §2

KB-3-1 = experiment: as above; conditions: Five cell lines viability, CellTiter-Glo ATP luminescence, 48-72 h; max response: hits give low values
Outline: as §2

NIH3T3 = experiment: as above; conditions: Five cell lines viability, CellTiter-Glo ATP luminescence, 48-72 h; max response: hits give low values
Outline: as §2

HACAT [2] = experiment: qHTS assay to identify novel small-molecules to repurpose for Merkel cell carcinoma treatment (AID 1296009); conditions: MCC and control cell lines, CellTiter-Glo viability, 72 h; at 44.8 µM (top of the series) unless noted
Outline: (§3)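 Luminescence from CellTiter-Glo, read 10 min after addition at room temperature, reported viability following a 72 hr, 37 degree celsius treatment with NPC or MIPE compounds in titration; values normalized to plate controls.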

HEK293T = experiment: as above; conditions: MCC and control cell lines, CellTiter-Glo viability, 72 h; at 44.8 µM (top of the series) unless noted
Outline: as §3

MCC-13 = experiment: as above; conditions: MCC and control cell lines, CellTiter-Glo viability, 72 h; series mostly up to 46 µM
Outline: as §3

W2 = experiment: qHTS profiling for inhibitors of Plasmodium falciparum proliferation (AID 504749);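 note: 0% = DMSO vehicle and full inhibition = artemisinin control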; conditions: P. falciparum in erythrocytes, SYBR Green DNA, 72 h; series mostly up to 28.7 µM
Outline: as §1
Note: nearly all actives have a fitted effect of over 60% in size.

O=C(O)COc1nn(Cc2ccccc2)c2ccccc12
inactive: Potency (TAB165) | max response (CRL-7250) -2.07% | outcome (HEK293) | outcome (HaCat [1]) | max response (KB-3-1) -3.25% | max response (NIH3T3) 2.16% | outcome (HACAT [2]) | outcome (HEK293T) | Potency (MCC-13)

CC(C)(C)NCC(O)COc1ccc(NC(=O)NC2CCCCC2)cc1 (stereo not drawn)
inactive: Potency (TAB165) | Potency (W2) | outcome (CRL-7250) | outcome (HEK293) | outcome (HaCat [1]) | max response (KB-3-1) 0.958% | outcome (NIH3T3) | outcome (HACAT [2]) | outcome (HEK293T) | Potency (MCC-13)

O=C(O)CC(O)C(=O)O (stereo not drawn)
inactive: Potency (TAB165) | Potency (W2) | max response (CRL-7250) -10.5% | outcome (HEK293) | outcome (HaCat [1]) | max response (KB-3-1) 15.7% | max response (NIH3T3) 4.82% | outcome (HACAT [2]) | outcome (HEK293T) | Potency (MCC-13)

O=S(=O)(O)NC1CCCCC1
inactive: Potency (TAB165) | max response (CRL-7250) -7.57% | outcome (HEK293) | outcome (HaCat [1]) | max response (KB-3-1) -17.7% | max response (NIH3T3) 1.01% | outcome (HACAT [2]) | outcome (HEK293T) | Potency (MCC-13)

Cc1cccc(C)c1NC(=O)CN(CC(=O)O)CC(=O)O
inactive: Potency (TAB165) | max response (CRL-7250) 0.46% | outcome (HEK293) | outcome (HaCat [1]) | max response (KB-3-1) 2.9% | max response (NIH3T3) -7.57% | outcome (HACAT [2]) | outcome (HEK293T) | Potency (MCC-13)

CC1=C(C/C=C(\C)CCC[C@H](C)CCC[C@H](C)CCCC(C)C)C(=O)c2ccccc2C1=O
inactive: max response (CRL-7250) 1.2% | outcome (HEK293) | outcome (HaCat [1]) | max response (KB-3-1) -12.7% | max response (NIH3T3) 1.11% | outcome (HACAT [2]) | outcome (HEK293T) | Potency (MCC-13)

CN(C)CCN(Cc1ccccc1)c1ccccn1
inactive: Potency (TAB165) | outcome (CRL-7250) | outcome (HEK293) | outcome (HaCat [1]) | max response (KB-3-1) -7.24% | max response (NIH3T3) 0.397% | outcome (HACAT [2]) | outcome (HEK293T) | Potency (MCC-13)

CCCc1c(OCCCCc2nn[nH]n2)ccc(C(C)=O)c1O
inactive: Potency (TAB165) | max response (CRL-7250) -1.12% | outcome (HEK293) | outcome (HaCat [1]) | max response (KB-3-1) -12.2% | max response (NIH3T3) 2.45% | outcome (HACAT [2]) | outcome (HEK293T) | Potency (MCC-13)

Nc1ccc(S(=O)(=O)Nc2ccccc2)cc1
inactive: Potency (TAB165) | Potency (W2) | outcome (CRL-7250) | outcome (HEK293) | outcome (HaCat [1]) | max response (KB-3-1) 8.52% | max response (NIH3T3) 3.32% | outcome (HACAT [2]) | outcome (HEK293T) | Potency (MCC-13)

NC(=O)NC(=O)Cc1ccccc1
inactive: Potency (TAB165) | Potency (W2) | max response (CRL-7250) 3.98% | outcome (HEK293) | outcome (HaCat [1]) | max response (KB-3-1) 5.24% | max response (NIH3T3) 3.84% | outcome (HACAT [2]) | outcome (HEK293T) | Potency (MCC-13)

COc1cc2[nH]c(=O)[nH]c(=O)c2cc1OC
inactive: Potency (TAB165) | Potency (W2) | outcome (CRL-7250) | outcome (HEK293) | outcome (HaCat [1]) | max response (KB-3-1) 35.7% | max response (NIH3T3) 2.37% | outcome (HACAT [2]) | outcome (HEK293T) | Potency (MCC-13)

CC(=O)CCC(=O)O
inactive: Potency (TAB165) | Potency (W2) | max response (CRL-7250) -8.02% | outcome (HEK293) | outcome (HaCat [1]) | max response (KB-3-1) 2.58% | outcome (NIH3T3) | outcome (HACAT [2]) | outcome (HEK293T) | Potency (MCC-13)

O=C(O)c1ccccn1
inactive: Potency (TAB165) | Potency (W2) | max response (CRL-7250) -6.73% | outcome (HEK293) | outcome (HaCat [1]) | max response (KB-3-1) -2.2% | outcome (NIH3T3) | outcome (HACAT [2]) | outcome (HEK293T) | Potency (MCC-13)
